This passage reports outcome and AC50 results from PubChem BioAssay (EPA / NIEHS).

Broadly, the AC50 is the concentration giving half of the maximal activity seen.

“And” between values parts separate entries of the source, which are not always exact repeats. Identical values can stand only once. Records with an inconclusive call do not appear. The source made the active and inactive calls. Rule for the calls: active = hit-call score of the fitted dose curve at least 0.9, where 1 is the maximum; inconclusive = response in the unintended direction; inactive = score below 0.9.

The assay is described as follows: IUF_NPC1_cytotoxicity_72hr: Cytotoxicity Assessment at 72 hours in the Leibniz Research Institute for Environmental Medicine (IUF) Neural Progenitor Cell Proliferation Assay (NPC1) (AID 2284332).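 Note: rising LDH signal means more cytotoxicity.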 How it is done: IUF_NPC1 is a cell-based, multiplexed assay that uses hNPC, a human primary neural progenitor cells, with measurements taken at 72 hours after chemical dosing in a 96-well plate. Human neural progenitor cells (hNPC) are generated from human fetal brain cortex at gestational week (GW) 16-19. Grown in suspension culture and under proliferative conditions (proliferation media and growth factors), these cells represent neural progenitor cell proliferation. In the NPC1 assay, hNPC's are exposed to the test compound for 72h. Cell proliferation is assessed as an increase in sphere area using automated phase contrast imaging and as incorporation of Bromodeoxyuridine (BrdU) during DNA synthesis using a luminescence-based cell proliferation ELISA. In parallel, the cell viability is assessed using an alamar blue viability assay and the cytotoxicity using a lactate dehydrogenase dependent membrane integrity assay.IUF_NPC1_cytotoxicity_72hr is one of 4 assay components measured from the IUF_NPC1 assay. It is designed to measure cytotoxicity at 72 hrs due to loss of membrane integrity. LDH measurements are performed from medium supernatants of each well and are based on the reduction of resazurin to resorufin measured as fluorescence signal (relative fluorescence unit) in a multiplate reader. Data from the IUF_NPC1_cytotoxicity_72hr component was analyzed at the endpoint IUF_NPC1_cytotoxicity_72hr in the positive analysis fitting direction relative to the dynamic range and baseline of activity. Using a type of viability reporter, gain-of-signal activity can be used to understand cytotoxicity effects.
After the cell expansion period, the cells are cultured for up to four weeks in which they are passaged every week. Between one to three days after passaging, depending on the size chosen for passaging, spheres at a size of 0.3 mm are used in the assay. For the assessment of neural progenitor cell proliferation, the spheres are plated in poly-Hema coated 96-well U-bottom plates filled with proliferation medium containing growth factors (EGF and FGF). One 0.25 - 0.35 mm big sphere is plated in the middle of each well. Within 3 days NPCs proliferate and grow in size. Cultivation during the test method is performed at 37C and 5% CO2 at a pH of 7.2-7.6. As a positive control, spheres are cultivated in the absence of growth factors (EGF and FGF), which dramatically reduces proliferation. Exposure starts on the plating day (day 0) and is continued over three days, without chemical renewal, until the experiment is terminated. The assay is terminated by the assessment of cell viability, cytotoxicity, and proliferation by BrdU. All endpoints are generated from the same experimental run and from each well/sphere in the 96-well plate.
In the case of `CCCSP(=O)(OCC)SCCC`, the result was inactive. Turning to `CC(=NC#N)N(C)Cc1ccc(Cl)nc1`, the compound was called inactive.

Consider `COP(=O)(OC)C(O)C(Cl)(Cl)Cl` (stereo not drawn), for which the compound was called inactive. Regarding `S=C1NCCN1`, the compound was called inactive. As to `COP(=O)(NC(C)=O)SC` (stereo not drawn), the result was inactive. Turning to `CCCCSP(=O)(SCCCC)SCCCC`, the AC50 is 82.5 µM (active).

As for `CCOP(=S)(OCC)SCCSCC`, the result was inactive.

On to `O=[N+]([O-])c1cc(C(F)(F)F)c(Cl)c([N+](=O)[O-])c1Nc1ncc(C(F)(F)F)cc1Cl`, for which the AC50 was 21.9 µM (active). On to `CN1COCN(Cc2cnc(Cl)s2)C1=N[N+](=O)[O-]`, for which the outcome was inactive. On the same count and under the same terms, for `CC1=NNC(=O)N(/N=C/c2cccnc2)C1` the value was “inactive”.

As for `CCOC(=O)CC(SP(=O)(OC)OC)C(=O)OCC` (stereo not drawn), the call was inactive.

With `CCOP(=O)(NC(C)C)Oc1ccc(SC)c(C)c1` (stereo not drawn), the compound was called inactive. In the case of `CCOP(=S)(OCC)OC(Cl)C(Cl)(Cl)Cl` (stereo not drawn), the compound was classed as inactive. Consider `C[N+]1(C)CCCCC1`, for which the compound was called inactive.

As for `COP(=O)(OC)OC(Br)C(Cl)(Cl)Br` (stereo not drawn), the compound was called inactive. For `CCOP(=S)(Oc1cnc(C(C)(C)C)nc1)OC(C)C` (stereo not drawn), the compound was classed as inactive. With `CCOP(=S)(OCC)Oc1cc(C)nc(C(C)C)n1`, the result was inactive. In the case of `CSC1=N[C@@](C)(c2ccccc2)C(=O)N1Nc1ccccc1`, the result was inactive. In the case of `CC[C@H](C)[C@H]1O[C@]2(C=C[C@@H]1C)C[C@@H]1C[C@@H](C/C=C(\C)[C@@H](O[C@H]3C[C@H](OC)[C@@H](O[C@H]4C[C@H](OC)[C@@H](NC)[C@H](C)O4)[C@H](C)O3)[C@@H](C)/C=C/C=C3\CO[C@@H]4[C@H](O)C(C)=C[C@@H](C(=O)O1)[C@]34O)O2`, the AC50 is 18.5 µM (active) and 3.79 µM (active). In the case of `C=C(C)[C@H]1Cc2c(ccc3c2O[C@@H]2COc4cc(OC)c(OC)cc4[C@@H]2C3=O)O1`, the compound was called inactive. As to `CCOP(=O)(OCC)Oc1cc(C)nc(C(C)C)n1`, the call was inactive. Regarding `CON=C(C(=O)OC)c1ccccc1CON=C(C)c1cccc(C(F)(F)F)c1`, the compound was called inactive. On to `CN(C)[C@@H]1C(=O)C(C(N)=O)=C(O)[C@@]2(O)C(=O)C3=C(O)c4c(O)cccc4[C@@](C)(O)[C@H]3[C@H](O)[C@@H]12`, for which the compound was classed as inactive.
